Data from PMC5540273 (PLoS ONE, 2017).

What was measured:
Details in all cases: concentration: 1 μM, replicates: in singlicate; n = 1
[1] = test system: SRPK2
[2] = test system: SRPK3
[3] = test system: STK16
[4] = test system: STK33
[5] = test system: STK35
[6] = test system: STK36
[7] = test system: STK39
[8] = test system: SYK
[9] = test system: SgK110
[10] = test system: T1, TAK1
T1 construct: gene MAP3K7
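Further: KINOMEscan kinase panel screen.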

Row | SMILES | %Inh [1] [%] | %Inh [2] [%] | %Inh [3] [%] | %Inh [4] [%] | %Inh [5] [%] | %Inh [6] [%] | %Inh [7] [%] | %Inh [8] [%] | %Inh [9] [%] | %Inh [10] [%]
1 | CC(C)c1ccc(O)cc1Nc1ccnc2ccc(C(F)(F)F)cc12 [GW482059] | 0 | 16 | 0 | 19 | 0 | 0 | 0 | 23 | 0 | 0
2 | Cn1cnc2c(N)ncnc21 [SKF-97623] | 10 | 18 | 0 | 0 | 19 | 0 | 2 | 0 | 0 | 0
3 | c1ccc(-c2ccnc3[nH]ccc23)cc1 [SB-693578] | 7 | 0 | 44 | 0 | 32 | 0 | 33 | 0 | 0 | 11
4 | Cc1ccc(NC(=O)Nc2ccccc2)cc1-c1ccc(C(=O)Nc2ccncc2)cc1 [GSK1398471] | 0 | 0 | 9 | 0 | 0 | 0 | 3 | 24 | 0 | 0
5 | O=C1NC(=O)C(c2ccc(Cl)cc2)=C1Nc1cccc(Cl)c1 [SB-317651] | 3 | 8 | 0 | 0 | 0 | 2 | 17 | 0 | 0 | 34
6 | O=C(Nc1n[nH]c2nc(-c3ccco3)c(Br)cc12)C1CCN(Cc2ccccc2)C1.O=C(O)[C@H](O)[C@@H](O)C(=O)O (centres unmarked) [SB-742034] | 0 | 0 | 57 | 23 | 0 | 29 | 1 | 0 | 37 | 22
7 | COc1cccc(NC(=O)Nc2ccc(C)c(-c3ccc(C(=O)Nc4ccncc4)cc3)c2)c1 [GSK1398474] | 0 | 27 | 11 | 0 | 0 | 51 | 33 | 40 | 0 | 0
8 | FC(F)(F)c1ccccc1-c1cc(-c2c[nH]nc2-c2ccccn2)ccn1 [GW679396] | 0 | 0 | 20 | 0 | 0 | 29 | 7 | 25 | 0 | 4
9 | Cc1ccc(NC(=O)Nc2ccccc2F)cc1-c1ccc(C(=O)Nc2ccncc2)cc1 [GSK1398477] | 0 | 28 | 11 | 8 | 21 | 6 | 0 | 44 | 0 | 0
10 | COc1ccc(CSc2nnc(-c3ccc4c(c3)CCO4)o2)cc1 | 0 | 0 | 5 | 0 | 0 | 0 | 0 | 0 | 26 | 0
11 | CS(=O)(=O)CCNCc1nc(-c2ccc3ncnc(Nc4ccc5c(cnn5Cc5ccccc5)c4)c3c2)cs1.Cl.Cl [GW569716] | 33 | 9 | 0 | 0 | 0 | 0 | 0 | 13 | 0 | 0
12 | CCCCc1nn2ncccc2c1-c1ccnc(NC2CC2)n1 [GW684374] | 0 | 0 | 20 | 0 | 0 | 0 | 0 | 0 | 0 | 0
13 | Cc1c(Cn2c(C)c(C)n3c(=O)cc(N4CCOCC4)nc23)cccc1C(F)(F)F [GSK2328680] | 45 | 2 | 0 | 65 | 0 | 0 | 0 | 32 | 0 | 0
14 | Cc1ccc(NC(=O)Nc2ccc(Cl)c(C(F)(F)F)c2)cc1-c1ccc(C(=O)Nc2ccncc2)cc1 [GSK1398470] | 0 | 23 | 0 | 6 | 8 | 37 | 0 | 13 | 0 | 0
15 | COc1ccc(CSc2nnc(-c3ccc4nccn4c3)o2)cc1C(F)(F)F | 0 | 16 | 3 | 2 | 16 | 10 | 0 | 0 | 0 | 33
16 | CNc1nc(-c2ccc3c(N)n[nH]c3c2)cc(N2C[C@@H](C(=O)Nc3ccccc3)CC[C@H]2C)n1 [GSK2298859] | 29 | 0 | 13 | 9 | 0 | 0 | 6 | 16 | 0 | 0
17 | Cc1cnc(N)c(/C=C/c2cncc(C(=O)NCCc3ccc(Cl)cc3Cl)c2)c1.Cl [GSK190937] | 34 | 0 | 1 | 5 | 0 | 28 | 2 | 22 | 9 | 0
